The panel holds about 83,000 compounds, 20% with a hit somewhere; the sample as a whole holds those more often.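 Plates (96-well) were seeded with cells, treated with compound at one concentration, and incubated for 48 hours before percent growth was determined.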 Unmarked numbers belong to inactive results. Active and inactive are the calls of the source. How the source made its calls: active means growth percent below 10; inactive means the rest.
What follows are compounds tested on SF-539 CNS (assay: NCI-60 one-dose screen, 48 h (100 = growth as untreated, 0 = no growth, -100 = all killed)). Details: 10 µM unless noted.

Row | Structure (SMILES) | growth
1 | O=C(CSc1nc2ccc([N+](=O)[O-])cc2[nH]1)Nc1ccc(F)c(Cl)c1 | 35%
2 | Cc1cc(C)c(O)c(CNCCCCCCNCc2cc(C)cc(C)c2O)c1 | -85.3% (active)
3 | CS(=O)(=O)c1cccnn1 | 82%
4 | Cc1ccc(S(=O)(=O)Nc2ccccc2)cc1N | 106%
5 | Nc1cc(C(=O)O)[nH]c(=S)n1 | 104%
6 | COc1ccc(-c2nc3ccccn3c2/C=C/C(=O)c2cc(OC)c(OC)c(OC)c2)cc1OC | -25.1% (active)
7 | O=C(Nc1cccc2cccnc12)c1cc(C(=O)c2ccc(Cl)cc2)n2ccc(-c3ccncc3)cc12 | 99.7%
8 | Cc1cccc(C[C@H](NC(=O)Nc2ccc(C)cc2F)C(=O)N[C@@H]2C(=O)N3C[C@H](O)C[C@H]3C(=O)N3CCN(C)C[C@H]3C(=O)N[C@@H](C)C(=O)N3C[C@H](C)C[C@H]3C(=O)O[C@H]2C)c1 | 50.7%
9 | O=C1COCCN1c1ccc(NCc2cn(Cc3cccc4ccccc34)c3ccccc23)cc1 | 95.6%
10 | COc1ncnc2c(-c3ccccc3)cn(COCc3ccccc3)c12 | 84.1%
11 | O=C1CN(Cc2ccc(C(=O)NO)cc2)C(=O)[C@@H](Cc2ccccc2)N1 | 99.7%
12 | CC(C)C1=NOC(=O)C1=Cc1cn(-c2ccco2)nc1-c1ccccc1 | 99.9%
13 | c1ccc(-c2nnc(-c3c[nH]c4ncccc34)s2)cc1 | 96.9%
14 | COCCCNc1nc(NC(=O)c2cc(Br)cc(C(F)(F)F)c2)cc(-c2cccnc2)n1 | 94%
15 | CCn1cc(-c2cc(-c3ccc(Cl)cc3)nc(N)n2)c(-c2ccc(Br)cc2)n1 | 87.3%
16 | CCOC(CNC(=O)c1cccc([N+](=O)[O-])c1)OCC | 96.9%
17 | Cc1cccc([N+](=O)[O-])c1I | 105%
18 | CCOc1cc(NC(=O)c2ccccc2)c(OCC)cc1N | 112%
19 | CN(C)CCOc1ccc(/C(=C(/CCCl)c2ccccc2)c2ccccc2)cc1 | 1.72% (active)

Row | Structure (SMILES) | growth
20 | Nc1nc(N)c2c(n1)NC(c1ccc(F)cc1)C1CCc3ccccc3C1=N2 (stereo unspecified) | 56.8%
21 | CNC(=O)c1cc(Oc2ccc3nc(NC(=O)c4ccc5ncccc5c4)sc3c2)ccn1 | 107%
22 | CC1(C)CC[C@]23CC[C@]4(C)[C@H](CC[C@@H]5[C@@]6(C)C/C(=C/c7ccncc7)C(=O)C(C)(C)[C@@H]6CC[C@]54C)[C@H]2[C@H]1OC3=O | 6.84% [100 µM] (active)
23 | CC1=CC[C@@H]2C(C)(C)C(=O)CC[C@@]2(C)[C@@H]1COc1ccc2ccc(=O)oc2c1 | 87.5%
24 | COc1ccc(/C=C/C=C\C(=O)c2ccc(-n3ccnc3)cc2)cc1 | 97.9%
25 | CCc1cccc(Cl)c1 | 104%
26 | Cc1ccc(S(=O)(=O)n2cc(C(=O)C(=O)N3CCCCC3)c3ccccc32)cc1 | 90.6%
27 | Cn1cc(-c2noc(-c3cn(C)c4ncc(F)cc34)n2)c2cc(Cl)ccc21 | 46%
28 | O=C(Nc1cccc2ccccc12)c1cc2ccccc2cc1O | 17.7%
29 | C#C[C@]1(O)CC[C@H]2[C@@H]3CC=C4c5nc(Nc6ncccn6)sc5CC[C@]4(C)[C@H]3CC[C@@]21C | -50.1% (active)
30 | CC(=O)OC[C@]12CC[C@@H](C(=O)CBr)[C@@H]1[C@H]1CC[C@@H]3[C@@]4(C)CCCNC(C)(C)[C@@H]4CC[C@@]3(C)[C@]1(C)CC2 | -81.4% [100 µM] (active)
31 | O=S(=O)(c1ccc(N/N=C\c2ccccc2Cl)cc1)c1ccc(N/N=C/c2ccccc2Cl)cc1 | 89.7%
32 | Nc1nc(Cl)c2ncn(Cc3cc4c(cc3I)OCO4)c2n1 | 46.5%
33 | Cc1ccc2c(c1)/C(=N\N=C/c1cn(C(C)C)c3ccccc13)C(=O)N2 | 58.6%
34 | O=C1CC(c2ccccc2)Cc2nc3ccc(Cl)cc3cc21 (stereo unspecified) | -12% (active)
35 | C=C(C)[C@@H]1CC[C@]2(C(N)=O)CC[C@]3(C)[C@H](CC[C@@H]4[C@@]5(C)CC[C@H](O)C(C)(C)[C@@H]5CC[C@]43C)[C@@H]12 | -70.5% [100 µM] (active)
36 | COc1ccc(-c2cc(-c3ccc(Cl)cc3)nc(SCCCCCCC(=O)NO)n2)cc1 | 34.8%
37 | Cc1cc[n+](CCCCCCCCCC[n+]2ccc(C)cc2)cc1 | 99.2%
38 | CCCSc1nc(N)nc2nc[nH]c12 | 95.6%

The compounds below were run on UACC-257 melanoma in the same assay as above. Details: 10 µM unless noted.

Row | Structure (SMILES) | growth
39 | O=C(CSc1nc2ccc([N+](=O)[O-])cc2[nH]1)Nc1ccc(F)c(Cl)c1 | 10.5%
40 | Cc1cc(C)c(O)c(CNCCCCCCNCc2cc(C)cc(C)c2O)c1 | -80.6% (active)
41 | CS(=O)(=O)c1cccnn1 | 108%
42 | Cc1ccc(S(=O)(=O)Nc2ccccc2)cc1N | 92.3%
43 | Nc1cc(C(=O)O)[nH]c(=S)n1 | 93.3%
44 | COc1ccc(-c2nc3ccccn3c2/C=C/C(=O)c2cc(OC)c(OC)c(OC)c2)cc1OC | 52.8%
45 | O=C(Nc1cccc2cccnc12)c1cc(C(=O)c2ccc(Cl)cc2)n2ccc(-c3ccncc3)cc12 | 97.7%
46 | Cc1cccc(C[C@H](NC(=O)Nc2ccc(C)cc2F)C(=O)N[C@@H]2C(=O)N3C[C@H](O)C[C@H]3C(=O)N3CCN(C)C[C@H]3C(=O)N[C@@H](C)C(=O)N3C[C@H](C)C[C@H]3C(=O)O[C@H]2C)c1 | 27.3%
47 | O=C1COCCN1c1ccc(NCc2cn(Cc3cccc4ccccc34)c3ccccc23)cc1 | 78.4%
48 | COc1ncnc2c(-c3ccccc3)cn(COCc3ccccc3)c12 | 40%
49 | O=C1CN(Cc2ccc(C(=O)NO)cc2)C(=O)[C@@H](Cc2ccccc2)N1 | 93.2%
50 | CC(C)C1=NOC(=O)C1=Cc1cn(-c2ccco2)nc1-c1ccccc1 | 106%
51 | c1ccc(-c2nnc(-c3c[nH]c4ncccc34)s2)cc1 | 109%
52 | COCCCNc1nc(NC(=O)c2cc(Br)cc(C(F)(F)F)c2)cc(-c2cccnc2)n1 | 91%
53 | CCn1cc(-c2cc(-c3ccc(Cl)cc3)nc(N)n2)c(-c2ccc(Br)cc2)n1 | 73.5%
54 | CCOC(CNC(=O)c1cccc([N+](=O)[O-])c1)OCC | 83.2%
55 | Cc1cccc([N+](=O)[O-])c1I | 96.7%
56 | CCOc1cc(NC(=O)c2ccccc2)c(OCC)cc1N | 118%
57 | CN(C)CCOc1ccc(/C(=C(/CCCl)c2ccccc2)c2ccccc2)cc1 | -52.4% (active)

Row | Structure (SMILES) | growth
58 | Nc1nc(N)c2c(n1)NC(c1ccc(F)cc1)C1CCc3ccccc3C1=N2 (stereo unspecified) | 45.6%
59 | CNC(=O)c1cc(Oc2ccc3nc(NC(=O)c4ccc5ncccc5c4)sc3c2)ccn1 | 93.1%
60 | CC1(C)CC[C@]23CC[C@]4(C)[C@H](CC[C@@H]5[C@@]6(C)C/C(=C/c7ccncc7)C(=O)C(C)(C)[C@@H]6CC[C@]54C)[C@H]2[C@H]1OC3=O | 84.5% [100 µM]
61 | CC1=CC[C@@H]2C(C)(C)C(=O)CC[C@@]2(C)[C@@H]1COc1ccc2ccc(=O)oc2c1 | 91.4%
62 | COc1ccc(/C=C/C=C\C(=O)c2ccc(-n3ccnc3)cc2)cc1 | 93.1%
63 | CCc1cccc(Cl)c1 | 94%
64 | Cc1ccc(S(=O)(=O)n2cc(C(=O)C(=O)N3CCCCC3)c3ccccc32)cc1 | 101%
65 | Cn1cc(-c2noc(-c3cn(C)c4ncc(F)cc34)n2)c2cc(Cl)ccc21 | 96.5%
66 | O=C(Nc1cccc2ccccc12)c1cc2ccccc2cc1O | 5.69% (active)
67 | C#C[C@]1(O)CC[C@H]2[C@@H]3CC=C4c5nc(Nc6ncccn6)sc5CC[C@]4(C)[C@H]3CC[C@@]21C | -16% (active)
68 | CC(=O)OC[C@]12CC[C@@H](C(=O)CBr)[C@@H]1[C@H]1CC[C@@H]3[C@@]4(C)CCCNC(C)(C)[C@@H]4CC[C@@]3(C)[C@]1(C)CC2 | -76.6% [100 µM] (active)
69 | O=S(=O)(c1ccc(N/N=C\c2ccccc2Cl)cc1)c1ccc(N/N=C/c2ccccc2Cl)cc1 | 92.1%
70 | Nc1nc(Cl)c2ncn(Cc3cc4c(cc3I)OCO4)c2n1 | 81.4%
71 | Cc1ccc2c(c1)/C(=N\N=C/c1cn(C(C)C)c3ccccc13)C(=O)N2 | 59.5%
72 | O=C1CC(c2ccccc2)Cc2nc3ccc(Cl)cc3cc21 (stereo unspecified) | 69.1%
73 | C=C(C)[C@@H]1CC[C@]2(C(N)=O)CC[C@]3(C)[C@H](CC[C@@H]4[C@@]5(C)CC[C@H](O)C(C)(C)[C@@H]5CC[C@]43C)[C@@H]12 | -6.08% [100 µM] (active)
74 | COc1ccc(-c2cc(-c3ccc(Cl)cc3)nc(SCCCCCCC(=O)NO)n2)cc1 | 23%
75 | Cc1cc[n+](CCCCCCCCCC[n+]2ccc(C)cc2)cc1 | 106%
76 | CCCSc1nc(N)nc2nc[nH]c12 | 105%

Reference: PubChem BioAssay (NCI)
